Our source for the inhibition values is PubChem BioAssay AID504753 (Sanford-Burnham Center for Chemical Genomics, 2011).

SMILES strings stand for the structures. Out of some 2,400 compounds screened, about 820 (34%) were called active. These entries were drawn from the full list. A number with no mark means an inactive call.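 The calls were made as follows: active = inhibition of at least 50% at 20 µM in any single replicate; inactive = the rest.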

The assay deals with glucose-6-phosphate dehydrogenase-6-phosphogluconolactonase (PfGluPho), Plasmodium falciparum 3D7. Nature of the assay: PfG6PD inhibitors, hit retest, confirmation, biochemical, fluorescence intensity, single concentration (AID 504753).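 Also: 0% = DMSO with substrate and 100% = DMSO lacking glucose-6-phosphate substrate.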 The following applies: recombinant PfGluPho, NADPH-diaphorase-resazurin fluorescence; at 20 µM; stronger effect = higher value. (In general: The colour change of resazurin is a common sign of viable cells or microbes.)
As for `O=C1NC(=O)N(c2ccccc2)C(=O)/C1=C/c1ccc([N+](=O)[O-])s1`, the inhibition is 64.4% (active).

As to `Cc1cc(C)c2c(c1)NP(=S)(c1ccccc1)N2` (stereo not given), the inhibition was -21%.

Turning to `COC(=O)N(c1ccc(OC)cc1)P1(=S)OCCC(C)O1` (stereo not given), the inhibition was 34.3%.

In the case of `O=C(CSC1c2ccccc2-c2ccccc21)N/N=C/c1ccccc1`, the inhibition is 35.3%.

Take `COc1cccc(-c2nc3ccc(N4CCN(C)CC4)cc3[nH]2)c1`: the inhibition was 13.5%.

As a reminder, the inhibition is the drop in the measured response relative to a control, in per cent.
